From the supplement of paper PMC8728848
This is one part of a sample in which the strongest signals are shown more often than they occur.

Columns and labels:
Experiment in all cases: glycan array binding signal (z-score within array); higher = stronger binding
Conditions in all cases: glycan notation: IUPAC condensed, linker removed
[1] = target: GalNAc(b1-4)GlcNAc(b1-3)GalNAc(b1-4)GlcNAc
Procedure, shortened: (§1)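 Glycan array data were curated from 3228 arrays in the Consortium for Functional Glycomics database and kept only where the protein sequence was available. Glycan names were converted to IUPAC-condensed notation, and columns mapping to the same glycan were averaged. The binding signal is a within-array Z-score, averaged across arrays of the same protein sequence at different concentrations or buffers and across linkers. Negative Z-scores can be read as non-binding.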

[2] = target: GalNAc3S(b1-4)[Fuc(a1-3)]GlcNAc
Procedure, shortened: as §1

Glc(a1-4)Glc = target: Glc(a1-4)Glc
Procedure, shortened: as §1

[3] = target: GlcNAc(b1-2)[GlcNAc(b1-6)]Man(a1-6)[GlcNAc(b1-4)][GlcNAc(b1-2)Man(a1-3)]Man(b1-4)GlcNAc(b1-4)GlcNAc
Procedure, shortened: as §1

[4] = target: GlcNAc(b1-3)Gal(b1-4)GlcNAc(b1-3)Gal(b1-4)GlcNAc(b1-3)Gal(b1-4)GlcNAc(b1-2)[GlcNAc(b1-3)Gal(b1-4)GlcNAc(b1-3)Gal(b1-4)GlcNAc(b1-3)Gal(b1-4)GlcNAc(b1-6)]Man(a1-6)[GlcNAc(b1-3)Gal(b1-4)GlcNAc(b1-3)Gal(b1-4)GlcNAc(b1-3)Gal(b1-4)GlcNAc(b1-2)Man(a1-3)]Man(b1-4)GlcNAc(b1-4)[Fuc(a1-6)]GlcNAc
Procedure, shortened: as §1

[5] = target: GlcNAc(b1-3)Gal(b1-4)GlcNAc(b1-6)[GlcNAc(b1-3)Gal(b1-3)]GalNAc
Procedure, shortened: as §1

GlcNAc(b1-3)GalNAc = target: GlcNAc(b1-3)GalNAc
Procedure, shortened: as §1

GlcNAc(b1-3)Man = target: GlcNAc(b1-3)Man
Procedure, shortened: as §1

[6] = target: GlcNAc(b1-3)[GlcNAc(b1-4)][GlcNAc(b1-6)]GlcNAc
Procedure, shortened: as §1

[7] = target: GlcNAc(b1-4)GlcNAc(b1-4)GlcNAc
Procedure, shortened: as §1

Kdn(a2-3)Gal(b1-3)GlcNAc = target: Kdn(a2-3)Gal(b1-3)GlcNAc
Procedure, shortened: as §1

[8] = target: Man(a1-2)Man(a1-2)Man(a1-3)Man
Procedure, shortened: as §1

[9] = target: Neu5Ac(a2-3)Gal(b1-3)GalNAc
Procedure, shortened: as §1

[10] = target: Neu5Ac(a2-3)Gal(b1-3)GlcNAc(b1-6)GalNAc
Procedure, shortened: as §1

[11] = target: Neu5Ac(a2-3)Gal(b1-3)[Neu5Ac(a2-6)]GlcNAc(b1-3)[Fuc(a1-3)[Gal(b1-4)]GlcNAc(b1-6)]Gal(b1-4)Glc
Procedure, shortened: as §1

Neu5Ac(a2-3)Gal(b1-4)Glc = target: Neu5Ac(a2-3)Gal(b1-4)Glc
Procedure, shortened: as §1

[12] = target: Neu5Ac(a2-3)Gal(b1-4)[Fuc(a1-3)]GlcNAc(b1-3)Gal(b1-4)GlcNAc
Procedure, shortened: as §1

[13] = target: Neu5Ac(a2-6)Gal(b1-4)GlcNAc(b1-2)Man(a1-6)[Gal(b1-4)GlcNAc(b1-2)Man(a1-3)]Man(b1-4)GlcNAc(b1-4)GlcNAc
Procedure, shortened: as §1

[14] = target: Neu5Ac(a2-6)Gal(b1-4)GlcNAc(b1-2)[Neu5Ac(a2-6)Gal(b1-4)GlcNAc(b1-6)]Man(a1-6)[Neu5Ac(a2-6)Gal(b1-4)GlcNAc(b1-2)Man(a1-3)][GlcNAc(b1-4)]Man(b1-4)GlcNAc(b1-4)GlcNAc
Procedure, shortened: as §1

[15] = target: Neu5Ac(a2-6)Gal(b1-4)GlcNAc(b1-3)Gal(b1-4)GlcNAc(b1-3)Gal(b1-4)GlcNAc
Procedure, shortened: as §1

[16] = target: Neu5Ac(a2-6)GalNAc(b1-4)GlcNAc
Procedure, shortened: as §1

Neu5Ac(a2-8)Neu5Ac = target: Neu5Ac(a2-8)Neu5Ac
Procedure, shortened: as §1

[17] = target: Neu5Gc(a2-3)Gal(b1-3)GlcNAc
Procedure, shortened: as §1

B1: B160 (Bifidobacterium sp) (protein)
chain: MVSHNKRIVAALAAVAAMGIGLAGCGGSDTAGDTKSGSDGGVVNITYMHRLPDSEGMTLVNDIVAKWNKEHPNIQVKATKFDGNAADMIKKLETDVKAGNAPDLAQVGYAEVPEVFTKGLLQDVTDEAAKYKDDFASGPFALMQVDGKTYGLPQDTGPLTYFYNAAEFEKLGITVPKTADELIETAKKTAAQGKYIMTFTPDEAMMMMSGQAGASGPWYKVDGNSWVVNTQTKGSKAVADVYQQLIDNKAALTNPRWDASFDNSIQSGQLIGTVAAAWEAPLFIDSAGGTGAGEWKVTQLGDWFGNGTKTGANGGSGVAVLKGSKHPAEAMEFLDWFNTQVDDLVSQGLVVAATTADAKTPQKWSDYFSGQDVMAEFKTANDNMGDFTYMPGFSAVGAAMKQTAAKAADGSAKVSDVFDTAQKTSVDTLKNLGLSVKE
Question: For B1, which “glycan array binding signal (z-score)” value [1] is on record?
Answer: -0.191

Question: And the “glycan array binding signal (z-score)” value [2]?
Answer: -0.117

Question: What about the “glycan array binding signal (z-score)” value (Glc(a1-4)Glc) of the same binder?
Answer: -0.177

Question: What about the “glycan array binding signal (z-score)” value [3] of the same binder?
Answer: -0.149

Question: And the “glycan array binding signal (z-score)” value [4]?
Answer: -0.094

Question: What about the “glycan array binding signal (z-score)” value [5] of the same binder?
Answer: -0.164

Question: And the “glycan array binding signal (z-score)” value (GlcNAc(b1-3)GalNAc)?
Answer: -0.154

Question: What about the “glycan array binding signal (z-score)” value (GlcNAc(b1-3)Man) of the same binder?
Answer: -0.156

Question: And the “glycan array binding signal (z-score)” value [6]?
Answer: -0.174

Question: What about the “glycan array binding signal (z-score)” value [7] of the same binder?
Answer: -0.167

Question: And the “glycan array binding signal (z-score)” value (Kdn(a2-3)Gal(b1-3)GlcNAc)?
Answer: -0.172

Question: And the “glycan array binding signal (z-score)” value [8]?
Answer: -0.159

Question: And the “glycan array binding signal (z-score)” value [9]?
Answer: -0.204

Question: What about the “glycan array binding signal (z-score)” value [10] of the same binder?
Answer: -0.161

Question: And the “glycan array binding signal (z-score)” value [11]?
Answer: -0.173

Question: And the “glycan array binding signal (z-score)” value (Neu5Ac(a2-3)Gal(b1-4)Glc)?
Answer: -0.173

Question: And the “glycan array binding signal (z-score)” value [12]?
Answer: -0.165

Question: What about the “glycan array binding signal (z-score)” value [13] of the same binder?
Answer: -0.136

Question: And the “glycan array binding signal (z-score)” value [14]?
Answer: -0.14

Question: What about the “glycan array binding signal (z-score)” value [15] of the same binder?
Answer: -0.145

Question: And the “glycan array binding signal (z-score)” value [16]?
Answer: -0.167

Question: And the “glycan array binding signal (z-score)” value (Neu5Ac(a2-8)Neu5Ac)?
Answer: -0.174

Question: What about the “glycan array binding signal (z-score)” value [17] of the same binder?
Answer: -0.189
